# From the supplement of paper PMC6555819
# Test system: VDR:RXRa (NR concentration 270 nM, RXRa partner concentration 90 nM)
# Test: PBM binding z-score (relative to random genomic background probes); higher = stronger binding; sequences stand for … in GC…GCGATTGACAGCGTAGAATGAAGG
# Experimental: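 Protein-binding microarray (Agilent 4x180K custom design, double-stranded 60-nt probes: 5' GC cap, 34-nt variable region, 24-nt constant primer region; full probe sequence given). Purified or IVT nuclear receptor:RXRα heterodimers (3:1 NR:RXRα, mostly 270:90 nM) or homodimers were incubated for 1 h in PBS with 2% milk and no ligand, then detected with Alexa488 antibodies. Fluorescence from o1-orientation probes (~5 replicates averaged) was converted to z-scores against 500 random hg19 background probes. Variable regions are seed direct-repeat (DR0–DR5) sites, all their single-nucleotide variants and half-site ablations.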
row,Sequence,PBM binding z-score
1,CCAGGCAGGTGAAAGGTAACTCAGTCTGGTACGC,0.277
2,CATACAGGGTCAGCTAGGACAGAGTAGGGACGGC,4.03
3,ATTATTAGTTGAGACGAGGGCAACCGATAGGTTG,1.29
4,ATACCAAGGTGATGGTGAGGTCGTTGATACTAAC,3.28
5,CCTTACGGGTGAAGGTTATAGCACGGGTGGTACG,0.0707
6,TCTTGTAGATCAATAGAGGTTAATAAAGTGCGCT,1.84
7,AGTCAAAGTTCCTCTAGGTAACGTAAGATATGCT,0.145
8,TCTTGTAGACCAAGCAGGTTAAGAAAGCCTGAGT,0.582
9,TACCCTAGGTCATGCGGGCCAGTATAGTGTCGGC,3.23
10,CCTACTGGGCCATTCAGAGGTCATTGAACATATG,4.16
11,AGTCAAAGTACAGGACGAGGTAACGTAAAGCACG,-0.143
12,TCGAGTAGGTTACCAATGCGGCATTCAGCTTTCT,-0.196
13,CTACCAAGGTGAACAAGGTCGTTGGTTACTATTC,5.92
14,TCTTGTAGATCAATAGAGGTAAAGAAAGTGCGCT,0.45
15,AATACAGGGTCACTAGACCAGAGTAGGTACGAAT,3.98
16,TCTATTAGTTGAATGGCAACCGACGAGTCCGTTT,0.746
17,TAGCCTAGGTCAGATCGGGACAGTATACGCTATA,1.23
18,AGAACGAGGGCACGCTGAGTTAATAGCAGAGTAG,1.69
19,TCGAGTAAGTTAGTCGGGGCATTCAGCCAACATA,-0.133
20,CGTCCAAGGTCAAAGGTAAGTGAAGAGATGACGG,4.55

row,Sequence,PBM binding z-score
1,TATGCTAGGTCAGTTGGTCAGCTAACGAGCTGCC,0.137
2,AGAACGCGGGCACGCTGAGTTGATAGCAGAGTAG,-0.403
3,TCATAGAGGTAATACAGGTGAAAGTCGGCATCTA,1.07
4,CGTCCAAGGTCAGAGTGGTCAGTGAATGCCGAGT,3.87
5,TGAATGAGGTTAAAGATCAGGGACCGTGGCGTCG,1.77
6,ACAGACAGGTGAGTGCAGGTAACTCAGCTGGACG,-0.127
7,GCGACTGGGGCAAAGCAGGTTACCATTAGGTTGG,-0.0809
8,GCTGCTAGGTCAGGCTGGTCAGCTAACGGGTACG,0.677
9,CATACTAGGTCAAGAGGTCAAAGTCCGCTTCCCG,6.01
10,ACTAGCAGGCCAAGGATCACTCAAGATTAGTCCG,-0.428
11,TCATATCGGTAATACAGGTGAAAGTCGGCATCTA,0.66
12,ATCGAAAGGTCGACGTGAGTATAGAGAAAGGGAA,2.53
13,CAAACTAGGTCACGAAAGGTCAGAGTCGAATGAC,6.2
14,TAGCCTAGGTCATGGGGGCCAGTATAGTGTCGGC,5.43
15,ATCGAAAGGTCGTGAGGTCAGTATACAGAAAGGC,5.51
16,CCTCGGAGGACAACAGGAGGACAGAGCTGCCAGA,-0.461
17,AATACAGGGTCACCGTAGGCCAGAGTACGCACAG,5.2
18,CAAACTAGGTTAAGAGGTCAAAGTCCGCTTCCCG,5.21
19,TCTTGTAGATCAACAGGACGTTAAGAAAGATCGA,0.305
20,CCTTACGGGTCAAGGTTACAGCACGGGTGGTACG,3.34
